We go through 28 compounds from PubChem BioAssay (Tox21).

Inconclusive results are not listed. Some structures have more than one record in an assay (separate samples or runs), and their calls can disagree. The source made the active and inactive calls. Unless noted, calls follow the shape of the dose curve; as a rule, active = well fitted curve in the direction sought with a large enough effect in the repeat runs; inconclusive = weak or mixed curves; inactive = no such curve, though single readings can be large; an effect the other way counts as inactive or inconclusive.

A short description of experiment [1]: qHTS assay to identify small molecule antagonists of the TGF-beta/Smad signaling pathway - cell viability counter screen (AID 1346824). Also: nearly all actives have a fitted effect of over 50% in size. In outline: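 SBE-bla HEK 293T cells were plated overnight at 37 C, then given compounds in DMSO plus TGF-beta1 (added as 0.25 ng/mL solution) for 5 hr. After the bla read, CellTiter-Glo was added to the same wells and luminescence read after 30 min at room temperature.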

Experiment [2] in a line: qHTS assay to identify small molecule agonists of the TGF-beta/Smad signaling pathway - cell viability counter screen (AID 1346829). Also: top concentration of the series differs between compounds; nearly all actives have a fitted effect of over 45% in size. In outline:
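Cytotoxicity counter screen: CellTiter-Glo luminescence (30 min, room temperature) measured in the SBE-bla HEK 293T reporter wells after 5 hr compound treatment at 37 C and the 2 hr substrate step.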
On the technique in general: Quantitative high-throughput screening tests each substance at several concentrations.

Experiment [3] in a line: qHTS assay to identify small molecule agonists of the TGF-beta/Smad signaling pathway (AID 1346859; active = well fitted activation curve with a large enough effect in the signal ratio in the repeat runs, not every such curve was filed as active; the % refers to the signal ratio; also: series mostly up to about 77 µM). In outline: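 Each well held 4,000 SBE-bla HEK 293T cells incubated overnight before compound addition; 5 hr later the cleavable FRET substrate went on for 2 hr at room temperature, and fluorescence was read at two emissions.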
In experiment [4] the target is Thyrotropin-releasing hormone receptor (Homo sapiens) (UniProt P34981). Put plainly: qHTS assay to identify small molecule antagonists of the thyrotropin-releasing hormone receptor (TRHR) signaling pathway (AID 1346877; active = well fitted inhibition curve with a large enough effect in the repeat runs, not every such curve was filed as active; also: potency is read from the fitted curve at half-maximal effect). In outline: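 TRHR-expressing HEK293 cells were seeded, cultured 18 h at 37 °C, then loaded with calcium dye for 2 h. Compounds were pre-incubated 5 min at room temperature before 1 nM TRH (final) was added, and kinetic fluorescence was recorded for 3 min.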
Chain of Thyrotropin-releasing hormone receptor (Homo sapiens) (P34981 whole entry, looked up): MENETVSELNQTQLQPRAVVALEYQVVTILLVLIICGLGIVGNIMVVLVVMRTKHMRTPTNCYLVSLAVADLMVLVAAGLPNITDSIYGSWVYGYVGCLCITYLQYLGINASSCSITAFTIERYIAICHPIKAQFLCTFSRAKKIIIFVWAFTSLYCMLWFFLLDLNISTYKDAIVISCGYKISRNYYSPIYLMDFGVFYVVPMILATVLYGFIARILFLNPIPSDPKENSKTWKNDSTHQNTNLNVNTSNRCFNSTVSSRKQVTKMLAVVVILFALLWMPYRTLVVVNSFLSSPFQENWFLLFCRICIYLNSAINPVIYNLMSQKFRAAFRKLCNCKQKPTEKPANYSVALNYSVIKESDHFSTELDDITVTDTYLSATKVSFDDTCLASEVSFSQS

Experiment [5] shares this target. Put plainly: qHTS assay to identify small molecule agonists of the thyrotropin-releasing hormone receptor (TRHR) signaling pathway (AID 1346891; calls by dose curve; also: series mostly up to about 58 µM). In outline:
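Screening of agonists relied on calcium signalling in HEK293 cells expressing human TRHR: dye loading 2 h at 37 °C preceded compound addition and a 3-min fluorescence time course.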

The nature of experiment [6]: Human pregnane X receptor (PXR) small molecule agonists, qHTS cell viability counter screen (AID 1346977). Also: nearly all actives have a fitted effect of over 50% in size. A digest of the protocol: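 Tox21 qHTS format; PXR-Luc HepG2, 2,000/well, charcoal-stripped FBS 5%. Cpd exposure 24hr. Read: CellTiter-Fluor fluorescence, multiplexed with luciferase.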
The nature of experiment [7]: Caspase-3/7 induction in HepG2 cells by small molecules, qHTS assay (AID 1346978). Also: nearly all actives have a fitted effect of over 15% in size. Also: potency is read from the fitted curve at half-maximal effect. In outline: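 Wild-type HepG2 cells (2,000/well) were settled 5 h at 37 C, 5% CO2, then exposed to compounds in DMSO for 17 h. Caspase-3/7 activity was read by luminescence 30 min after adding Caspase-Glo 3/7 reagent at room temperature.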
A short description of experiment [8]: Caspase-3/7 induction in CHO-K1 cells by small molecules, qHTS cell viability counter screen (AID 1346979). Also: nearly all actives have a fitted effect of over 35% in size. Also: potency is read from the fitted curve at half-maximal effect. In outline: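 CellTiter-Fluor viability check, qHTS format: wild-type CHO-K1, 16hr compound treatment, 1hr reagent incubation, fluorescence read.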
The nature of experiment [9]: Caspase-3/7 induction in CHO-K1 cells by small molecules, qHTS assay (AID 1346980). Also: nearly all actives have a fitted effect of over 15% in size. A digest of the protocol: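 Wild-type cells were seeded at 1,500 per well and settled 5 hr at 37 C, 5% CO2, then exposed to DMSO-dissolved compounds for 17 hr. Caspase-Glo 3/7 reagent was added, and luminescence was read after 30min at room temperature.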
The nature of experiment [10]: Caspase-3/7 induction in HepG2 cells by small molecules, qHTS cell viability counter screen (AID 1346981). Also: nearly all actives have a fitted effect of over 30% in size. Also: potency is read from the fitted curve at half-maximal effect. In outline: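 Wild-type HepG2 cells (2,000/well) were allowed to settle for 5 hr at 37 C, 5% CO2, then dosed with compounds in DMSO by pin transfer. After 16 hr at 37 C, CellTiter-Fluor was added and fluorescence read 1 hr later.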

On to `CN(C)CCCN`, for which the Potency entry in [1], in experiment [2], in experiment [4], in experiment [6], in experiment [7] and in experiment [8] was “inactive” in each case. Also, the Potency entry in experiment [10] was “inactive”. Further, the result in experiment [3], in [5] and in [9] was inactive.
On to `CC1=CC(=O)NS(=O)(=O)O1`, for which the Potency result in experiment [1], in experiment [2], in experiment [4], in [6], in experiment [7] and in experiment [10] was “inactive” throughout. The compound was classed as inactive in experiment [3], in [5] and in [9].
As for `Cc1ccc(N(C)C)cc1`, the Potency entry in experiment [1], in [2], in [4], in experiment [7], in experiment [8] and in experiment [10] was “inactive” each time. The result in experiment [3] and in experiment [9] was inactive.
For the compound `O=C(Oc1ccccc1)c1ccccc1`, the Potency entry in experiment [1], in experiment [2], in experiment [4], in experiment [6], in [7] and in [8] was “inactive” throughout. Further, the Potency entry in experiment [10] was “inactive”. Further, the compound was classed as inactive in experiment [3] and in experiment [9].
As for `C/C=C1/CC2C=CC1C2` (configuration not stated), the Potency result in experiment [1], in [2], in experiment [4], in [6], in experiment [7] and in experiment [8] was “inactive” each time. Further, in [10], the Potency entry is “inactive”. The compound was classed as inactive in [3] and in experiment [9].
On to `CCCCCCCCCCCCCCO`, for which the Potency entry in [1], in [2], in experiment [4], in experiment [6], in [8] and in experiment [10] was “inactive” each time. The outcome in experiment [3], in experiment [5] and in [9] was inactive.
On to `CC[C@H](C)C(=O)O[C@H]1C[C@@H](C)C=C2C=C[C@H](C)[C@H](CC[C@@H]3C[C@@H](O)CC(=O)O3)[C@H]21`, for which the Potency result in experiment [1], in experiment [2] and in experiment [6] was “inactive” throughout. Besides, the result in experiment [3], in experiment [5] and in experiment [9] was inactive. Besides, the Potency in experiment [4] is 38.5 µM (active) and inactive; in [7], 55.2 µM (active) and inactive; in [8], 69.6 µM (active); in experiment [10] it was 69.6 µM (active) and inactive.
For the compound `Nc1ccccc1[N+](=O)[O-]`, the Potency result in [1], in experiment [2], in experiment [4], in [6], in experiment [8] and in [10] was “inactive” throughout. Also, the compound was classed as inactive in experiment [3] and in experiment [9].
For the compound `C=CCOC(=O)c1ccccc1C(=O)OCC=C`, the Potency entry in [1], in [2], in experiment [4], in experiment [6], in [8] and in [10] was “inactive” each time. Also, the result in [3], in experiment [5] and in [9] was inactive.
As for `CCCCCC1=CCCC1=O`, the Potency result in experiment [1], in experiment [2], in [4], in experiment [7], in experiment [8] and in [10] was “inactive” in each case. The call in [3], in experiment [5] and in experiment [9] was inactive.
With `C=CCNC(N)=S`, the Potency entry in [1], in experiment [2], in experiment [4], in experiment [6], in [8] and in experiment [10] was “inactive” in each case. The call in [3], in [5] and in experiment [9] was inactive.
Turning to `CCCC(C)=O`, the Potency result in [1], in experiment [2], in experiment [4], in experiment [6], in experiment [7] and in experiment [8] was “inactive” each time. The Potency result in experiment [10] was “inactive”. Besides, the compound was classed as inactive in experiment [3], in [5] and in [9].
With `OCc1cccnc1`, the Potency result in experiment [1], in [2], in experiment [4], in [8] and in experiment [10] was “inactive” throughout. In addition, the call in experiment [3] and in [9] was inactive.
In the case of `CC(=O)c1ccccc1`, the Potency entry in experiment [1], in [2], in experiment [8] and in experiment [10] was “inactive” in each case. Also, the compound was classed as inactive in experiment [3], in experiment [5] and in experiment [9].
As for `CCc1cccc(C)c1N`, the Potency entry in [1], in [2], in experiment [6], in [7] and in [10] was “inactive” in each case. Also, the compound was classed as inactive in [3] and in experiment [9].
On to `CC(c1cc2ccccc2s1)N(O)C(N)=O` (configuration not stated), for which the Potency result in experiment [1], in experiment [2], in [6] and in experiment [10] was “inactive” throughout. The result in experiment [3], in experiment [5] and in experiment [9] was inactive.
In the case of `Cc1ccc(S(N)(=O)=O)cc1`, the Potency result in experiment [1], in experiment [2], in [4], in experiment [7] and in experiment [10] was “inactive” throughout. Moreover, the compound was classed as inactive in experiment [3] and in experiment [9].
As for `OCCOCCOCCO`, the Potency result in [1], in experiment [2], in experiment [6], in [7], in [8] and in experiment [10] was “inactive” throughout. The compound was classed as inactive in experiment [3] and in experiment [9].
As for `COCCCOc1ccnc(CS(=O)c2nc3ccccc3[nH]2)c1C` (configuration not stated), the Potency entry in [1], in experiment [2], in experiment [6], in experiment [7] and in [10] was “inactive” in each case. Also, the compound was called inactive in experiment [3] and in experiment [9]. The Potency in [8] is 60.9 µM (active) and inactive.
Take `O=[N+]([O-])c1ccc(/C=C/c2ccc([N+](=O)[O-])cc2S(=O)(=O)O)c(S(=O)(=O)O)c1`: the Potency entry in [1] and in experiment [2] was “inactive” throughout. Moreover, the outcome in experiment [3], in experiment [5] and in experiment [9] was inactive.
`CCCCCCCCC/C=C/CC1CC(=O)OC1=O` (configuration not stated): the Potency entry in [1], in experiment [2], in experiment [6], in experiment [7] and in experiment [10] was “inactive” throughout. Besides, the outcome in experiment [3] and in [9] was inactive.
`C=C(C)C(=O)Nc1ccc(Cl)c(Cl)c1`: the Potency result in experiment [1], in experiment [2], in [4] and in experiment [10] was “inactive” in each case. For the same compound, the compound was called inactive in experiment [3] and in experiment [9].
In the case of `O=C(O)c1cc(C(=O)O)cc(S(=O)(=O)O)c1`, the Potency result in experiment [1], in experiment [2], in experiment [6], in experiment [7] and in [10] was “inactive” each time. The compound was classed as inactive in experiment [3] and in [9].
In the case of `FC(F)(F)c1ccc(Cl)c(Cl)c1`, the Potency entry in experiment [1], in [2], in experiment [6], in experiment [7], in [8] and in experiment [10] was “inactive” in each case. Further, the compound was classed as inactive in [3] and in [9].
As to `CC(=O)Nc1ccccc1`, the Potency result in experiment [1], in experiment [2], in experiment [6], in experiment [7] and in [10] was “inactive” throughout. Besides, the compound was classed as inactive in experiment [3] and in [9].
In the case of `CCCCC(CC)COC(=O)CCCCC(=O)OCC(CC)CCCC` (configuration not stated), the Potency result in experiment [1], in experiment [2], in [6], in [7] and in experiment [10] was “inactive” throughout. Further, the call in experiment [3] and in [9] was inactive.
As for `O=C(OCCOCCOC(=O)c1ccccc1)c1ccccc1`, the Potency entry in experiment [1], in experiment [2], in [6], in experiment [7] and in [10] was “inactive” throughout. The call in experiment [3], in [5] and in experiment [9] was inactive.
`CC(=O)OCC(=O)[C@@]12N=C(C)O[C@@H]1C[C@H]1[C@@H]3CCC4=CC(=O)C=C[C@]4(C)[C@H]3[C@@H](O)C[C@@]12C`: the Potency result in experiment [1], in experiment [2], in experiment [8] and in [10] was “inactive” each time. For the same compound, the outcome in [3], in experiment [5] and in experiment [9] was inactive.
